Source: PubChem BioAssay (National Center for Advancing Translational Sciences (NCATS))
PI5P4K alpha inh = inhibitors of human PI5P4K alpha | P48426 | max response, % | 1.2% of 330,000 active | AID 652105 | PI5P4Kalpha enzyme, ADP-Glo luminescence, 60 min; active compounds read low; active means max response of -50% or lower; inconclusive means between -30% and -50%; inactive means -30% or higher; further: value at the top dose of about 77 µM
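Reactions run in 0.038 M HEPES pH 7.4, 0.28 mM EGTA, 0.1% CHAPS and 5% DMSO, with PI5P4Kalpha, substrate, compound and 5 microM ATP final, one hour at room temperature. Readout is ADP-Glo luminescence.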
JMJD2A Tudor inh = inhibitors of human JMJD2A Tudor domain. 4.4% of 390,000 active. O75164. AID 504339. Potency, µM (titrated, usually from 114 µM), usual class: inhibitors. AlphaScreen JMJD2A-Tudor / H3K4me3 peptide binding; further: nearly all actives have a fitted effect of over 50% in size
GCN5L2 inh = blocks human GCN5L2 histone acetyltransferase. Q92830. GCN5L2 HAT assay, ThioGlo1 CoA-SH fluorescence. 0.21% of 390,000 active. Potency, µM (titrated, usually from 58.9 µM), actives largely listed as inhibitors
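GCN5L2 (20nM final) in 50mM HEPES, 0.1mM EDTA pH 7.5, 0.01% Tween-20 was preincubated 15 min at room temperature with compound, then given ThioGlo1 (50uM), H3(1-25) peptide (75uM) and acetyl-CoA (70uM); CoA-thiol fluorescence (Ex340/Em540) was read at 0 and 20 min.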
BAZ2B inh = BAZ2B (human) inhibition; Q9UIF8; AlphaScreen BAZ2B-H3K14Ac peptide displacement; Potency, µM (highest dose often 114 µM), hits mostly inhibitors; 4.4% of 360,000 active; AID 504333; further: nearly all actives have a fitted effect of over 60% in size
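Complex of BAZ2B and biotin-H3K14Ac (50 nM apiece) forms over 30 min at RT, then faces library compounds up to 110 uM for another 30 min; AlphaScreen beads added, 20 min dark incubation, luminescence read.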
HP1b chromo inh = inhibitors of HP1-beta chromodomain binding to methylated histone tails; P83916; AlphaScreen HP1-beta / biotin-H3K9me3 peptide binding; Potency, µM (doses to about 114 µM), most hits filed as inhibitors; 0.56% of 390,000 active; further: nearly all actives have a fitted effect of over 70% in size
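AlphaScreen: HP1-beta (50 nM) preformed 30 min with biotin-H3(1-18)K9me3 peptide (50 nM) in PBS pH 7.4, 0.01% Tween-20. Compound added for 30 min at RT, then streptavidin donor/nickel chelate acceptor beads (10 ug/mL) for 30 min.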
PLK1 PBD block = PLK1 (human) polo-box domain binding inhibition | Plk1 PBD binding of FITC phosphopeptide, fluorescence polarization | Potency, µM, usual class: inhibitors | 2.8% of 360,000 active; further: series mostly up to about 57 µM; nearly all actives have a fitted effect of over 65% in size
Hits are given with their value; [ ] = remark or other dose. Shown are actives, neighbours in structure and some others; about 7% of the full set was active somewhere. Unless noted, the call rests on the fitted dose curve; in most records, active means well fitted curve in the direction sought with a large enough effect; inconclusive means small, poorly fitted or top-dose-only effect, or another doubt; inactive means no such curve, though single readings can be large; an effect the other way counts as inactive or inconclusive.

Screening COc1ccc2nc(NC(=O)C3CCN(C(=O)c4ccco4)CC3)sc2c1 returned PI5P4K alpha inh inactive, JMJD2A Tudor inh inactive, GCN5L2 inh inactive, BAZ2B inh inactive, HP1b chromo inh inactive and PLK1 PBD block inactive.
COc1cccc(Nc2nc3ccccc3nc2NS(=O)(=O)c2cccs2)c1 was read as PI5P4K alpha inh inactive, JMJD2A Tudor inh 89µM, GCN5L2 inh inactive, BAZ2B inh inactive, HP1b chromo inh inactive and PLK1 PBD block inconclusive.
CCc1ccccc1NC(=O)c1c(NC(=O)c2ccccc2)sc2c1CCCC2 was read as JMJD2A Tudor inh inactive, GCN5L2 inh inactive, BAZ2B inh inactive and HP1b chromo inh inactive.
`COc1ccc(/C=C2\SC(=S)N(CCC(=O)Nc3ccc(C(=O)O)cc3)C2=O)cc1OC` gave PI5P4K alpha inh inactive, JMJD2A Tudor inh inconclusive, GCN5L2 inh inactive, BAZ2B inh inactive, HP1b chromo inh inactive and PLK1 PBD block inactive.
CCOCCCNC(=O)c1ccc2c(c1)ncn2-c1ccc(C)cc1C was read as PI5P4K alpha inh inactive, JMJD2A Tudor inh inconclusive, GCN5L2 inh inactive, BAZ2B inh inactive, HP1b chromo inh inactive and PLK1 PBD block 18.9µM.
CCCCC1(C2CCCC2)NC(=O)NC1=O (stereo not drawn) was read as PI5P4K alpha inh inactive, JMJD2A Tudor inh inactive, HP1b chromo inh inactive and PLK1 PBD block inactive.
CCN(c1ccccc1)S(=O)(=O)c1ccc(C(=O)N(CCCN(C)C)c2nc3c(C)cccc3s2)cc1 was read as PI5P4K alpha inh inactive, JMJD2A Tudor inh 45µM, GCN5L2 inh inactive, BAZ2B inh 28µM, HP1b chromo inh inactive and PLK1 PBD block inactive.
CC(C)OCc1ccc(C(=O)N2CCN(CC(=O)N3CCCC3)CC2)cc1 was read as PI5P4K alpha inh inactive, JMJD2A Tudor inh inactive, GCN5L2 inh inactive, HP1b chromo inh inactive and PLK1 PBD block inactive.
Screening CCCCN1/C(=C/c2ccc3ccccc3[n+]2CC)Sc2ccccc21 returned PI5P4K alpha inh inactive, JMJD2A Tudor inh 31.6µM, GCN5L2 inh inactive, BAZ2B inh inconclusive, HP1b chromo inh inactive and PLK1 PBD block inactive.
For S=c1[nH]nc(CCSCc2ccccc2)n1-c1ccccc1 the results were PI5P4K alpha inh inactive, JMJD2A Tudor inh 40µM, GCN5L2 inh inactive, BAZ2B inh inconclusive, HP1b chromo inh inactive and PLK1 PBD block inactive.
For Cn1c(CCNC(=O)c2ccc(Cl)cc2)n[nH]c1=S the results were PI5P4K alpha inh inactive, JMJD2A Tudor inh 10µM, GCN5L2 inh inactive, BAZ2B inh inactive, HP1b chromo inh inactive and PLK1 PBD block inactive.
For O=[N+]([O-])c1ccc(-c2nnc3cccc(Cl)n23)cc1 the results were PI5P4K alpha inh inactive, JMJD2A Tudor inh 56.2µM, GCN5L2 inh inactive, BAZ2B inh inconclusive, HP1b chromo inh inactive and PLK1 PBD block inactive.
For Fc1ccc(C2c3[nH]c4ccccc4c3CCN2Cc2cccn2-c2ncccn2)cc1 (stereo not drawn) the results were PI5P4K alpha inh inactive, JMJD2A Tudor inh inactive, GCN5L2 inh inactive, BAZ2B inh inactive, HP1b chromo inh inactive and PLK1 PBD block inactive.
`COC(=O)c1ccc(NC(=O)C(=O)c2cccn2C)cc1` gave PI5P4K alpha inh -53.0, JMJD2A Tudor inh inactive, GCN5L2 inh inactive, BAZ2B inh inactive, HP1b chromo inh inactive and PLK1 PBD block inactive.
`O=c1c(-c2ccc3c(c2)OCCO3)coc2cc(O)cc(O)c12` gave PI5P4K alpha inh inactive, JMJD2A Tudor inh inactive, GCN5L2 inh inconclusive, BAZ2B inh inactive, HP1b chromo inh inactive and PLK1 PBD block inactive.
Screening O=C1SC(SCc2ccccc2)=N/C1=C\c1ccco1 returned JMJD2A Tudor inh 56µM, BAZ2B inh 13µM, HP1b chromo inh inconclusive and PLK1 PBD block inconclusive.
Screening Nc1nonc1C(=O)N/N=C/c1cc(Br)ccc1O returned PI5P4K alpha inh inactive, JMJD2A Tudor inh 18µM, GCN5L2 inh inactive, BAZ2B inh 7.9µM, HP1b chromo inh inactive and PLK1 PBD block inactive.
